The structures appear in SMILES notation. Results filed as inconclusive are left out. Entries that show only a call come without a potency. Calls of active or inactive are those of the source. Calls follow the shape of the dose curve; as a rule, active = well fitted inhibition curve with a large enough effect in the repeat runs; inconclusive = weak or mixed curves; inactive = flat fitted curve, though single readings scatter.
Potency is read from the fitted curve at half-maximal effect.

The target in this assay is Cytochrome P450 2D6 (Homo sapiens) (UniProt P10635). As to the kind of experiment: Cytochrome P450 family 2 subfamily D member 6 (CYP2D6) small molecule antagonists: luciferase biochemical (cell-free) qHTS assay (AID 1645840). Also: nearly all actives have a fitted effect of over 55% in size. The conditions noted are these: P450-Glo CYP2D6 enzyme, luciferin luminescence, 1 h; series mostly up to 57.4 µM. In short, it runs like this: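 P450-Glo CYP2D6 system: proluciferin substrate converted by enzyme to luciferin, read by luminescence proportional to activity. Enzyme-substrate mix with compound 10 min at room temperature, then NADPH regeneration 1 h before detection reagent.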
Cytochrome P450 2D6 (Homo sapiens), sequence (P10635 whole entry, looked up): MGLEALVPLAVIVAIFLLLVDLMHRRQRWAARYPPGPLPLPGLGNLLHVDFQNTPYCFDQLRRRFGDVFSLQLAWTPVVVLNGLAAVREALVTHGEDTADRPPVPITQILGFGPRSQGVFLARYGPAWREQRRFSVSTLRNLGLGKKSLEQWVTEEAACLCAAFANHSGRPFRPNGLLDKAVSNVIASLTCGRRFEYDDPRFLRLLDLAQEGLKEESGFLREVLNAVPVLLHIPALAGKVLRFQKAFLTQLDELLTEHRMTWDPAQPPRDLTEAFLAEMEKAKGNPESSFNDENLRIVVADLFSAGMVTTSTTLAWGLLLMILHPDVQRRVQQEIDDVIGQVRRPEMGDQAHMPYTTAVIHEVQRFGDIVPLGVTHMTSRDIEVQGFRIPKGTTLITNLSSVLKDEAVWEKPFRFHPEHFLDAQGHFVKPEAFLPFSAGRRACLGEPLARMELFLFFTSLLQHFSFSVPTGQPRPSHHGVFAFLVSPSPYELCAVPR
A general note: In qHTS, concentration-response curves come from the screen itself.
In the case of `C[C@H](N)C(=O)c1ccccc1`, the Potency is 42.2 µM (active).

As to `Nc1nc(N)nc(NC2CC2)n1`, the Potency result was “inactive”. Turning to `O=c1[nH]oc2c1CCNC2`, the Potency result was “inactive”. Next, `COc1c2c(cc3c1OCO3)CCN(C)C2`: 2.45 µM (active). Consider `CCC(C)(C)c1ccc(O)cc1`, for which the Potency entry was “inactive”. `NC1=NC(=O)C(c2ccccc2)O1` (centres undefined): the Potency entry is “inactive”.

Regarding `CCCOC(=O)c1cncn1C(C)c1ccccc1` (centres undefined), the Potency entry is “inactive”. For the molecule `CC(C)=CC1C(C(=O)OCN2C(=O)C3=C(CCCC3)C2=O)C1(C)C` (centres undefined), the Potency was 6.92 µM (active). Next, `CCC1(c2ccc(N)cc2)CCC(=O)NC1=O` (centres undefined): “inactive”; `CCN[C@@H](C)Cc1cccc(C(F)(F)F)c1`: 2.75 µM (active).

Regarding `CNCC(=O)c1ccc(O)c(O)c1`, the Potency entry is “inactive”. Regarding `C[C@]12CCC(=O)C=C1CC[C@@H]1[C@@H]2CC[C@]2(C)C(=O)CC[C@@H]12`, the Potency entry is “inactive”. Consider `COc1cccc2c1C(=O)c1c(O)c3c(c(O)c1C2=O)C[C@@](O)(C(=O)CO)CC3OC1CC(N2CCOC(OC)C2)C(O)C(C)O1` (some centres undefined), for which the Potency result is “inactive”. On to `CCCCCCC(=O)CCCCCC/C=C/C[C@@H](O)[C@H](O)[C@@](N)(CO)C(=O)O`, for which the Potency result was “inactive”. On to `CCN[C@H](C)Cc1cccc(C(F)(F)F)c1`, for which the Potency was 3.16 µM (active). Take `O=P1(N(CCCl)CCCl)NCCCO1` (centres undefined): the Potency entry is “inactive”. As for `O=C1CN=C(c2ccccc2)c2cc([N+](=O)[O-])ccc2N1`, the Potency result was “inactive”. `C[C@]12CCC(=O)C=C1CC[C@@H]1[C@H]3CC[C@](C)(O)[C@@]3(C)CC[C@@H]12`: the Potency is 43.5 µM (active). In the case of `COc1cccc([C@@]2(O)CCCC[C@@H]2CN(C)C)c1`, the Potency result is “inactive”. As for `CC(Cc1ccccc1)N(C)Cc1ccco1` (centres undefined), the Potency was 2.45 µM (active). Next, `O=C1c2ccccc2C(=O)C1C(=O)C(c1ccccc1)c1ccccc1`: 19.2 µM (active).

Turning to `C#C[C@]1(O)CC[C@H]2[C@@H]3CCC4=CC(=O)CC[C@]4(C)[C@H]3CC[C@@]21C`, the Potency entry is “inactive”. Regarding `CC1(C)C(C=C(Cl)Cl)C1C(=O)OC(C#N)c1cccc(Oc2ccccc2)c1` (centres undefined), the Potency result is “inactive”. For `CCC1(c2ccccc2)C(=O)N(COC)C(=O)N(COC)C1=O`, the Potency result is “inactive”. `COC(=O)C(Cl)C(=O)OC`: the Potency entry is “inactive”. As for `C[C@]12CCC(=O)C=C1CC[C@@H]1[C@@H]2CC[C@@]2(C)[C@H]1CC[C@]2(C)O`, the Potency entry is “inactive”. Take `CCN(CCO)CCn1c(Cc2ccccc2)nc2c1c(=O)n(C)c(=O)n2C`: the Potency result was “inactive”. As for `O=C(CCCN1CCC2(CC1)C(=O)NCN2c1ccccc1)c1ccc(F)cc1`, the Potency was 0.309 µM (active). Next, `O=C(N/N=C/c1ccc([N+](=O)[O-])o1)c1cc([N+](=O)[O-])cc([N+](=O)[O-])c1O`: 0.617 µM (active); `C=CCN1C[C@H](C)N([C@H](c2ccc(C(=O)N(CC)CC)cc2)c2cccc(OC)c2)C[C@H]1C`: 2.45 µM (active). In the case of `C[C@H]1[C@@H]2Cc3ccc(O)cc3[C@@]1(C)CCN2C`, the Potency is 107 µM (active). With `ClCCN1CCCC1`, the Potency result is “inactive”. Consider `CN1CCC(O)(c2ccc(F)cc2)C(C(=O)c2ccc(F)cc2)C1` (centres undefined), for which the Potency is 24.5 µM (active).

Take `NCCc1ccc(O)cc1`: the Potency was 13.8 µM (active).
